Source: a collection of fitness landscapes (doi:10.1126/science.1257360)
Over roughly 140,000 sequences, “enrichment ratio after two sorts for PhoP signalling” has its median near 0; the highest 2% begin near 11. The full list was thinned out, with the highest values kept by preference.

B1: PhoQ; a variant is named by its letters at X, in order, P23837 (parent)
chain: MKKLLRLFFPLSLRVRFLLATAAVVLVLSLAYGMVALIGYSVSFDKTTFRLLRGESNLFYTLAKWENNKLHVELPENIDKQSPTMTLIYDENGQLLWAQRDVPWLMKMIQPDWLKSNGFHEIEADVNDTSLLLSGDHSIQQQLQEVREDDDDAEMTHSVAVNVYPATSRMPKLTIVVVDTIPVELKSSYMVWSWFIYVLSANLLLVIPLLWVAAWWSLRPIEALAKEVRELEEHNRELLNPATTRELTSLVRNLNRLLKSERERYDKYRTTLTDLTHSLKTPLXXLQXXLRSLRSEKMSVSDAEPVMLEQISRISQQIGYYLHRASMRGGTLLSRELHPVAPLLDNLTSALNKVYQRKGVNISLDISPEISFVGEQNDFVEVMGNVLDNACKYCLEFVEISARQTDEHLYIVVEDDGPGIPLSKREVIFDRGQRVDTLRPGQGVGLAVAREITEQYEGKIVAGESMLGGARMEVIFGRQHSAPKDE

Variants of: B1
Test: enrichment ratio after two sorts for PhoP signalling (ratio (wild type AVST 3.29)); higher = more functional
Conditions: with PhoP (E. coli)

Variant	enrichment ratio
FYWP	≤ 0.25
RAPP	≤ 0.25
TIYT	2.66
HIYY	≤ 0.25
IYRV	≤ 0.25
SKMA	3.27
WRFK	≤ 0.25
DFPC	≤ 0.25
YMWR	≤ 0.25
QAAI	12.7
YTAI	≤ 0.25
QPAI	≤ 0.25
TPAI	≤ 0.25
MTAI	17.8
MKAI	≤ 0.25
GKTK	≤ 0.25
YGMR	≤ 0.25
ACFV	≤ 0.25
HMPM	≤ 0.25
HMGM	≤ 0.25
FVLM	8.14
YCWM	≤ 0.25
ISWM	≤ 0.25
KCLM	≤ 0.25
IALM	6.67

Variant	enrichment ratio
ISLM	12.9
YCLM	14.9
YYLM	≤ 0.25
HMTM	11.7
FCLM	12.7
QYLA	≤ 0.25
RGIA	≤ 0.25
WTPQ	≤ 0.25
MDVM	8.67
PTAN	≤ 0.25
QCEP	≤ 0.25
CALR	≤ 0.25
WMFY	≤ 0.25
IQQW	≤ 0.25
VWEW	≤ 0.25
HMQF	≤ 0.25
YSKM	≤ 0.25
WFWG	≤ 0.25
GVAV	≤ 0.25
NSLM	7.81
HSFM	≤ 0.25
FFLM	≤ 0.25
HSLM	22.1
HSLA	≤ 0.25
FQLM	1.74

Variant	enrichment ratio
SSLM	17.1
KSLM	≤ 0.25
TSLM	16.7
SYLM	≤ 0.25
FSLM	19.2
QNNM	≤ 0.25
YPIG	≤ 0.25
PMYL	≤ 0.25
WVSG	≤ 0.25
GGKL	≤ 0.25
LPCH	≤ 0.25
RYCQ	≤ 0.25
HSTM	13.1
FAPM	0.451
HSCK	≤ 0.25
FALM	17
HSWM	≤ 0.25
MALM	9.02
AEWY	6.65
FPSQ	≤ 0.25
YFHS	≤ 0.25
HESK	≤ 0.25
QHRM	≤ 0.25
THDG	≤ 0.25
QHDG	110

Variant	enrichment ratio
PHDG	≤ 0.25
QHDA	10.1
QHGM	≤ 0.25
QHDS	29.2
QHDM	19.5
QHDK	≤ 0.25
THDI	≤ 0.25
NHDI	≤ 0.25
QHDI	19.6
LMVM	≤ 0.25
EFMR	≤ 0.25
LCAK	≤ 0.25
IKYG	≤ 0.25
AISC	9.79
SAFV	≤ 0.25
AGNI	≤ 0.25
PWYG	≤ 0.25
YQNS	≤ 0.25
YQLA	≤ 0.25
YQLM	17.7
WELF	≤ 0.25
WELM	17.4
WEGM	≤ 0.25
YQNA	14.6
YQNY	≤ 0.25

Variant	enrichment ratio
WILM	≤ 0.25
WFLM	≤ 0.25
WQLM	15.8
YQWM	≤ 0.25
QISH	7.86
FCVP	≤ 0.25
NSRA	0.539
NGWY	≤ 0.25
VQWA	≤ 0.25
KYLM	≤ 0.25
NQLM	6.38
SQLM	21.3
DPLM	≤ 0.25
TQLM	22.7
EQLM	≤ 0.25
MPQH	≤ 0.25
KFKS	≤ 0.25
TDIN	≤ 0.25
LAGL	≤ 0.25
SWST	≤ 0.25
DQAN	≤ 0.25
NHCY	≤ 0.25
THCY	1.87
NMCY	≤ 0.25
AMCY	25.2

Variant	enrichment ratio
AHCY	12.7
VLCY	≤ 0.25
SYHH	0.299
IIEM	≤ 0.25
KTPQ	≤ 0.25
MTSW	≤ 0.25
AFCE	≤ 0.25
AFMG	19.5
AFVG	4.66
AFCG	11.4
AFAG	≤ 0.25
AFCI	≤ 0.25
SDVD	≤ 0.25
FQFY	≤ 0.25
YCFT	≤ 0.25
QDDD	≤ 0.25
NLAY	≤ 0.25
GAMS	≤ 0.25
TPSS	≤ 0.25
TNLC	13.5
MNLA	≤ 0.25
KCLC	≤ 0.25
GNLC	4.14
MNLC	11.7
MCLC	1.65

Variant	enrichment ratio
RMKH	≤ 0.25
FPFY	≤ 0.25
FYFF	≤ 0.25
FHQK	≤ 0.25
ATIH	25.3
YTIH	≤ 0.25
ANIH	≤ 0.25
TGIH	≤ 0.25
ADIH	≤ 0.25
AGIH	16.3
HART	≤ 0.25
AQSF	11.9
WISF	≤ 0.25
ADSF	≤ 0.25
AISF	13.4
AKSF	2.49
AQHF	≤ 0.25
PMKN	≤ 0.25
SCIV	1.12
RGCA	≤ 0.25
GGCA	6.15
RGCE	≤ 0.25
GGCE	≤ 0.25
TGCA	19.8
AGCK	16.1

Variant	enrichment ratio
RQKH	≤ 0.25
RQQH	≤ 0.25
AGGM	≤ 0.25
AGWM	≤ 0.25
TGCE	24.6
RQKI	19.2
GKAG	≤ 0.25
TPNE	≤ 0.25
EIDL	≤ 0.25
VTQY	≤ 0.25
KAGG	≤ 0.25
SNFF	≤ 0.25
AGCV	23.6
AGCA	15
AGDI	≤ 0.25
RGCK	≤ 0.25
AGWI	≤ 0.25
TGCK	37.2
AGVA	1.62
TGCV	7.81
AGDH	≤ 0.25
GGCK	≤ 0.25
AGVY	18.3
TGVY	2.88
